CHO-K1 Ca ag: counter-screen for M1 agonists: effect in parental CHO-K1 cells. activation, % at 3 µM. AID 602248, 2012. Fluo-8 calcium fluorescence; scaled to maximal ATP response, vehicle zero. 360,000 compounds, 0.48% hits; in the data active = activation above about 15%;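 note: untransfected CHO-K1 host cells lacking M1 receptor as counterscreen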
CHRM1 PAM: human M1 muscarinic receptor positive allosteric modulators, primary screen, CHO-K1 cells, Fluo-8 calcium fluorescence, 1536-well; Muscarinic acetylcholine receptor M1 (Homo sapiens), P11229; activation, % at 3 µM; CHO-K1 hM1, ACh EC20; 0% = ACh EC20, 100% = maximal ACh; 360,000 compounds, 0.088% hits; in the data active = activation above about 19%, passing the limit was not always enough
Target sequence (P11229 whole entry, looked up): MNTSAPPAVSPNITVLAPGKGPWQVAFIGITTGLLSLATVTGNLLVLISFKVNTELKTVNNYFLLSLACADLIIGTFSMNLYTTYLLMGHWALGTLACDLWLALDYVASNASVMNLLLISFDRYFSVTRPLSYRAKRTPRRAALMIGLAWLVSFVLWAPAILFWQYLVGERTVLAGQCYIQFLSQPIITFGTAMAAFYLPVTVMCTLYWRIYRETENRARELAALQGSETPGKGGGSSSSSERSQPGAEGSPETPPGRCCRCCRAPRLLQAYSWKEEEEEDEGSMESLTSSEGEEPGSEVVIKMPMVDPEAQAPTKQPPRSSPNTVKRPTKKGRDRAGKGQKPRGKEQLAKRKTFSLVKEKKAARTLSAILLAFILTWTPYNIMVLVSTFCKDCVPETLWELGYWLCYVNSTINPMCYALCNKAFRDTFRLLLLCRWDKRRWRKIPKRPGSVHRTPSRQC
M1 antag: human M1 muscarinic receptor antagonists, primary screen, CHO-K1 cells, Fluo-8 calcium fluorescence, 1536-well; Muscarinic acetylcholine receptor M1 (Homo sapiens), P11229; CHO-K1 hM1, ACh EC80 antagonist; inhibition, % at 3 µM; 360,000 compounds, 1.3% hits; AID 588852, 2011;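 active = percent inhibition above its own plate's cutoff, namely the mean of that plate's compound wells plus 3 SD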;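 note: peak over basal fluorescence ratio during 140 s after agonist addition; 0% = ACh EC80 plus DMSO and 100% = DMSO alone without agonist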
M1 PAM parental: nonselective calcium activators in parental CHO-K1 cells, primary screen, counter-screen for M1 PAM project, cell-based, Fluo-8 calcium fluorescence, full deck, 1536-well; activation, % at 3 µM; AID 602247, 2012; 360,000 compounds, 0.02% hits; ATP EC20; 0% at ATP EC20, 100% at ATP max;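 active = activation above the run cutoff, the mean activation of all test compounds plus 3 SD, cut at about 40% in these data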;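 note: peak over basal fluorescence ratio in a 140 s read after ATP addition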
CHO-K1 Ca antag: M1 antagonist counterscreen hit in parental CHO-K1 cells; ATP-induced calcium, Fluo-8 fluorescence; 360,000 compounds, 0.6% hits; inhibition, % at 3 µM;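 active = inhibition above a per-plate cutoff, the plate's mean sample inhibition plus 3 SD, cut at about 24% in these data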;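 note: 0% = DMSO plus EC80 ATP and 100% = DMSO alone without ATP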
M1 ag: human M1 muscarinic receptor agonists, primary screen, Fluo-8 calcium fluorescence, CHO-K1 cells, HTS | CHO-K1 hM1, agonist mode; 0% DMSO, 100% acetylcholine EC100 | Muscarinic acetylcholine receptor M1 (Homo sapiens), P11229 | 360,000 compounds, 0.33% hits | activation, % at 3 µM | AID 588814, 2011;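 active = activation above the run's mean compound activation plus 3 SD, cut at about 16% in these data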;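 note: peak over basal fluorescence ratio within a 140 s kinetic read after compound addition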
The depositor's hits bear a star; . = not tested or not shown. Hits are enriched below; roughly 2.3% of the tested compounds scored in any of these assays.

SMILES	CHO-K1 Ca ag	CHRM1 PAM	M1 antag	M1 PAM parental	CHO-K1 Ca antag	M1 ag
O=C(O)CC(Cc1ccc(Cl)cc1)C(=O)NCC12CC3CC(CC(C3)C1)C2 (stereo not drawn)	0.0	-11.2	31.5*	0.2	-5.1	-6.1
CCC1CCCCN1S(=O)(=O)c1ccc(-n2cnnn2)c(C)c1 (stereo not drawn)	2.5	4.9	-5.8	-6.6	-0.7	-2.5
Cc1ccc(S(=O)(=O)N2CCN(C(=O)Cn3nc(C)c([N+](=O)[O-])c3C)CC2)cc1	0.0	1.8	-5.7	8.6	-9.8	-1.8
O=C(NNS(=O)(=O)c1ccc2ccccc2c1)C1CCN(Cc2ccccc2)CC1	0.8	-21.7	84.8*	1.6	2.2	-5.4
CCN1/C(=C/c2ccc3cc(C)ccc3[n+]2CC)Sc2ccccc21	36.0*	-19.2	66.3*	-8.3	57.9*	46.6*
COc1cccc(CNc2nc(NCC3CC3)nc3ccsc23)c1OC	4.0	-27.3	34.6	-12.5	5.0	-4.0
CC(C)N(C(=O)COC(=O)c1cccnc1Cl)c1ccccc1	1.6	31.8*	-38.2	4.8	-10.9	1.3
CCN(CC)CCCN(C(=O)c1cccc(C)c1)c1nc(-c2ccc(OC)cc2)cs1	1.4	-15.3	7.9	10.9	0.1	-7.3
CCNCCC(=O)N1c2ccccc2Sc2ccc(C(F)(F)F)cc21	-0.2	-29.3	100.0*	10.6	-3.8	-9.2
O=C1Nc2ccccc2C(=O)N2C[C@@H](O)C[C@H]12	0.5	9.5	-13.4	15.1	-6.4	-1.6
CCCc1nnc(NC(=S)Nc2ccccc2)s1	0.1	-0.1	3.0	-8.6	-15.8	-1.6
O=C(Nc1nc2ccccc2s1)C1c2ccccc2Oc2ccccc21	-0.1	-10.1	16.6	-5.9	9.5	-6.5
Cc1c(N2C(=O)CSC2c2ccco2)c(=O)n(-c2ccccc2)n1C (stereo not drawn)	1.2	10.7	-24.7	22.8	-24.1	-2.5
CCCCOCCCNC(=O)C[C@@H]1C[C@@]2(C(=O)OCC)CCCC=C2N(Cc2ccc3c(c2)OCO3)C1=O	-0.7	.	.	-4.8	5.1	.
O=S(=O)(Nc1ccc(F)cc1)c1ccc(S(=O)(=O)N2CCOCC2)cc1	34.0*	-6.1	9.6	-3.6	7.5	23.9*
Cc1ccc2nc(Nc3ccccc3)c(/C=N/O)c(=O)n2c1	1.3	0.2	-4.3	-6.6	26.3*	-0.2
O=C(C1=NN[C@@H]2C(=O)N(c3cccc(C(F)(F)F)c3)C(=O)[C@H]12)c1cnccn1	-0.2	8.1	-16.6	20.4	1.8	-1.5
CCOc1ccc(C(=O)NCC(=O)OCc2cc([N+](=O)[O-])cc3c2OCOC3)cc1OCC	1.2	7.0	-7.7	16.4	-3.6	-8.4
CC(C)c1ccccc1OS(N)(=O)=O	-0.1	2.8	-3.8	-10.1	-6.1	-4.1
CCc1nnc(NC(=O)C2c3ccccc3Oc3ccccc32)s1	6.7	-19.0	36.5*	35.5	-19.7	1.4
Cc1ccc(Nc2nc(NCc3ccccc3)nc3ccsc23)c(C)c1	2.4	-24.2	55.4*	-10.5	18.5	15.6
COc1ccc(Nc2nc(-c3cccs3)nc3ccccc23)cc1S(=O)(=O)N1CCOCC1	5.9	-7.4	24.2	6.1	5.3	-0.7
CCCCN1C(=O)/C(=C/C=C2\Oc3ccccc3N2CC)SC1=S	15.4*	-7.6	43.4*	1.8	21.8	27.6*
O=c1n(Cc2ccccc2)c(O)c2n1Cc1ccccc1N=C2c1ccccc1	8.5	2.8	-18.3	13.8	-0.3	-2.3
Cc1cccc(C)c1OCc1nnc(SCC(=O)Nc2nccs2)o1	2.9	-16.5	24.9*	10.9	-0.8	-0.1

Assay outcomes deposited in PubChem BioAssay by The Scripps Research Institute Molecular Screening Center.
